# Compound activity (PubChem)
# RORg inh – inhibitors of mouse ROR gamma transcriptional activity; Drosophila S2 Gal4-RORgamma UAS-luciferase reporter, 20 h; P51450; Potency, µM (doses to about 53.6 µM), inactives show top-dose activity change, negative = inhibition, most hits filed as inhibitors; 310,000 tested, 5.4% active; further: potency means the concentration at half of the fitted maximal effect; on the % scale 0 is the no-effect control and ±100 the full control effect; nearly all actives have a fitted effect of over 60% in size
#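 A Gal4/UAS one-hybrid system in insect cells: metallothionein-promoter Gal4–ROR gamma fusion plus Photinus luciferase reporter. Copper sulfate 700 uM final, 20 hr ambient incubation, luminescent detection after 10 min with reagent.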
# VP16 counter – inhibits Gal4-VP16 luciferase reporter, ROR gamma counter-screen; 310,000 tested, 3.5% active; Drosophila S2 Gal4-VP16 UAS-luciferase, luminescence, 20 h; Potency, µM (top dose mostly 53.6 µM), for the others: at the highest dose activity, negative = inhibition, most hits filed as inhibitors;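 further: Gal4-VP16 expression switched on by copper sulfate through the metallothionein promoter; potency means the concentration at half of the fitted maximal effect; on the % scale 0 is the no-effect control and ±100 the full control effect; nearly all actives have a fitted effect of over 50% in size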
# ERG-DNA inh – blocks human ERG Ets domain binding to DNA; P11308; fluorescence polarization, His-ERG Ets domain / labelled DNA; Potency, µM (titrated, usually from 76.9 µM), for the others: at the top dose FP activity, negative = inhibition, actives largely listed as inhibitors; 370,000 tested, 0.028% active; AID 624246; active means well fitted inhibition curve with a large enough effect in the polarisation, with a control signal flat; inconclusive means small, poorly fitted or top-dose-only effect, or effect the other way, or a change in a side signal; inactive means no such curve, though single readings can be large or run the other way; the % refers to the polarisation;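 further: polarization taken with two DNA probes labelled with fluorescein and Texas red; potency means the concentration at half of the fitted maximal effect; % of control where 0% means no effect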
# Target sequence (P11308 whole entry, looked up, the tested form may be a part): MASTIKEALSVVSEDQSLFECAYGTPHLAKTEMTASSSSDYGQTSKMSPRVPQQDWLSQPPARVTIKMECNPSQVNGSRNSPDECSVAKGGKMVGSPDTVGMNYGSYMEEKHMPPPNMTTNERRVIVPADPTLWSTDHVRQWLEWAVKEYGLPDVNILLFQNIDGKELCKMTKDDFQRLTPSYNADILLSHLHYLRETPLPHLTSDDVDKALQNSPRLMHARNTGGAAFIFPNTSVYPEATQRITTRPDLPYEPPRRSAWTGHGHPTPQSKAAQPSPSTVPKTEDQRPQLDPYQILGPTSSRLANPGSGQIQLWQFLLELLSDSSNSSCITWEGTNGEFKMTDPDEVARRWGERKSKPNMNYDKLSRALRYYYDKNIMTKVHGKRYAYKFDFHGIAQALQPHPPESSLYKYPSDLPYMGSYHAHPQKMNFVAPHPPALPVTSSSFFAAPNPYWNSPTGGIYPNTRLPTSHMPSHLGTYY
#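 His-tagged ERG Ets domain (1 uM in the protein solution; 300mM KCl, 50mM Tris-HCl, 1mM EDTA, 1mM DTT, pH 7.5) received compound, then a probe mix of 5 nM fluorescein-DNA and 100nM Texas-615-DNA. Fluorescence polarization was read for both dyes.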
# Integrin act MD – activates integrin-mediated alleviation for muscular dystrophy. Potency, µM (doses to about 38.3 µM), for inactives: top-dose activation, hits mostly activators. 350,000 tested, 0.064% active. AID 624291. alpha7betagal myoblasts, beta-gal FDG fluorescence, 48 h;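 further: potency means the concentration at half of the fitted maximal effect; 100% = response of the positive control SU9516; nearly all actives have a fitted effect of over 60% in size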
#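 Alpha7betagal+/- myoblasts (passage 13) were plated 16-24 hr, then exposed to compounds (1:260 dilution of DMSO stock) for 48 hours at 37C. After MPER lysis, β-galactosidase reporter activity was read as FDG fluorescence (ex 480/em 540) after 30 minutes.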
# Giardia killer – kills Giardia lamblia; 340,000 tested, 0.15% active; Giardia lamblia trophozoite viability; activity change, % at 7.66 µM, hits read low; AID 540267; in the data active means activity change below about -80%; inconclusive means between about -30% and that limit;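 further: parasites exposed to compound for two days anaerobically before the ATP read; on the % scale 0 is the no-effect control and ±100 the full control effect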
#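 Killing of trophozoites was scored by loss of ATP luminescence after a 48 hrs anaerobic exposure to compounds at 37 deg C, using 100 cells per well.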
# The depositor's hits bear a star; u = inconclusive; x = not tested or not shown; [ ] = dose if it differs, or a comment. The entries come from a sample that favours hits as a whole. Unless noted, the call rests on the fitted dose curve; in most records, active means well fitted curve in the direction sought with a large enough effect; inconclusive means small, poorly fitted or top-dose-only effect, or another doubt; inactive means no such curve, though single readings can be large; an effect the other way counts as inactive or inconclusive.
SMILES,RORg inh,VP16 counter,ERG-DNA inh,Integrin act MD,Giardia killer
C/C(=N\Nc1ccccn1)c1ccc(OC(F)F)cc1,14.1µM*,u,6.5%,4.3%,13.3
CC(=O)Nc1nnc(-c2ccco2)o1,-19.1%,5.5%,-8.1%,7.0%,-20.8
CC1=NN(C(=O)c2ccccc2Br)C(O)(c2ccc(Cl)cc2)C1 (centres undefined),3.98µM*,8.91µM*,-3.0%,-27.0%,27.8
Clc1ccc(CSc2nnc(-c3ccccn3)n2Cc2ccco2)c(Cl)c1,u,u,0.9%,-11.8%,-6.9
Cc1cccc(NC(=O)c2cc3ccccc3oc2=O)c1,2.82µM*,u,-11.6%,u,21.2
Cc1nnc(Sc2nc3ccccc3o2)c2ccccc12,u,u,-1.8%,-57.4%,3.8
CCCCNC(=O)/C(=C\c1ccc([N+](=O)[O-])o1)NC(=O)c1ccccc1,u,3.5%,0.5%,-12.4%,-101.1*
CN(C(=S)NC(=O)C12CC3CC(CC(C3)C1)C2)c1ccc(O)cc1,x,x,1.5%,-54.0%,-9.0
CCCCS(=O)(=O)N1CCCC(C(=O)NCCc2ccccc2)C1 (centres undefined),0.8%,-1.2%,0.4%,7.08µM*,1.5
CN(C)C(=O)c1ccc2c(c1[N+](=O)[O-])C(=O)c1ccccc1C2=O,2.24µM*,3.55µM*,2.3%,0.0%,-1.0
COc1c(/C=N/NC(N)=S)c(C)nn1-c1ccccc1,7.08µM*,u,12.7%,-1.3%,-7.4
CCN(C(=O)COC(=O)/C=C/c1cccc([N+](=O)[O-])c1)c1c(N)n(Cc2ccccc2)c(=O)[nH]c1=O,x,x,7.4%,-16.6%,-1.4
COc1ccc(N=C2S/C(=C\c3ccc(N4CCOCC4)o3)C(=O)N2CCc2c[nH]c3ccccc23)cc1,6.31µM*,5.01µM*,x,x,x
CN1CC(=O)N(C)c2ncn(Cc3ccccc3)c2C1=O,4.47µM*,-7.6%[0.365 µM],-3.4%,-0.8%,u
CCCCOc1ccc(-c2cc(C(=O)NNC(=S)NCC)c3ccccc3n2)cc1,5.01µM*,2.51µM*,-14.0%,7.9%[7.66 µM],u
COc1ccccc1Nc1n[nH]c(=S)s1,10µM*,5.0%,-2.4%,-5.5%,9.0
Cc1ccc(-c2nc3cc(N)ccc3o2)cc1,u,u,-7.1%,19.7%[7.66 µM],u
COc1ccc2[nH]c(C)c(CCNC(=S)Nc3ccc(F)cc3)c2c1,3.98µM*,3.55µM*,17.0%,-36.5%,-26.1
C=CCNC(=O)c1ccc(NC(=O)C2=CSCCO2)cc1,-35.4%,-26.1%,1.9%,12.8%,u
CCOc1ccc(NC(=O)CC2S/C(=N/N=C3CCCCCC3)NC2=O)cc1 (centres undefined),20µM*,11.2µM*,2.6%,23.5%,14.1
Cc1ccc(C)c2sc(NC(=O)c3nc4ccccc4s3)nc12,1µM*,1µM*,-4.5%,-6.2%,-17.6
Cc1ccc(C(=O)N(Nc2nc3ccccc3s2)C(=O)c2ccc(C)cc2)cc1,8.91µM*,11.2µM*,7.8%,5.0%,-9.6
CS(=O)(=O)c1ncc(Cl)c(C(=O)Nc2ccc3ccccc3c2)n1,2.82µM*,4.47µM*,15.1%,-66.5%,-16.4
CC1=C(C)CS(=O)N(c2ccc(S(N)(=O)=O)cc2)C1 (centres undefined),3.55µM*,4.47µM*,-4.6%,3.6%,27.4
CCCn1c(=S)[nH]c2cc(C(=O)N3CCN(C(=O)OCC)CC3)ccc2c1=O,-43.9%,0.5%,-0.9%,-27.5%,-19.9
SMILES,RORg inh,VP16 counter,ERG-DNA inh,Integrin act MD,Giardia killer
CCn1c(CSc2nc3ccccc3s2)nc2ccccc21,10µM*,u,0.7%,1.0%,-9.6
Oc1c(N=NC(=S)Nc2ccccc2F)c2ccccc2n1Cc1ccccc1F,2.51µM*,3.98µM*,-0.2%,-43.0%,-24.8
COc1ccc(CCn2c(=S)[nH]c3ccc(N4CCOCC4)cc3c2=O)cc1OC,12.6µM*,u,7.1%,-41.2%,9.2
COc1ccc(NC(=S)N(CCc2c(C)[nH]c3ccc(C)cc23)Cc2cccs2)cc1,u,-10.5%,24.4%,-35.8%,11.0
CC1CCc2c(sc3ncnc(SCC(=O)Nc4ccc(C(=O)O)cc4)c23)C1 (centres undefined),-15.1%,-0.6%,5.7%,-54.1%,3.2
O=C1NC2(CCCC2)N=C1c1ccc(F)cc1,-5.0%,-3.8%,-3.1%,26.4%,5.8
CC(C)(C)c1ccc(OCCCn2ccnc2)cc1,-114.6%,25.1µM*,-4.9%,-30.9%,u
COc1ccc(NC(=O)N2CCCC3(CCN(C(=O)c4cccc(F)c4)CC3)C2)cc1,-30.4%,-12.5%,x,x,x
